Compounds with a hit are over-represented: about 1.5% of the library has one in this group of screens.
IL2 activator: qHTS of IL-2 Activators. IL-2 activation reporter assay, cell-based qHTS; stimulated with anti-CD3/CD4/CD28 beads; in transgenic mouse T cells. 360,000 tested, 0.065% active. AID 652025, 2013. activation, % (series mostly up to about 46 µM); in the data active means activation above about 50%; inconclusive means mostly about 30% to 49%; further: 0% is about no effect
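EGFP and DsRed fluorescence is measured by plate cytometry in unstimulated transgenic mouse T cells exposed to compound for 60 minutes, then stimulated 18 hours at 37 degrees C with anti-CD3/anti-CD4 beads plus anti-CD28.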
uPA surface inh: qHTS for Inhibitors of Cell Surface uPA Generation. cell surface uPA generation assay, qHTS. Potency, µM (top dose mostly 38.3 µM), for the others: at the highest dose activity change, negative = inhibition, actives largely listed as inhibitors. 330,000 tested, 0.31% active; active means well fitted inhibition curve with a large enough effect; inconclusive means small, poorly fitted or top-dose-only effect; inactive means no such curve, though single readings can be large or run the other way; tested in mouse RAW 264.7 cells; further: potency means the concentration at half of the fitted maximal effect; on the % scale 0 is the no-effect control and ±100 the full control effect; nearly all actives have a fitted effect of over 55% in size
Integrin act MD: qHTS for Activators of Integrin-Mediated Alleviation for Muscular Dystrophy | 350,000 tested, 0.064% active | alpha7betagal myoblasts, beta-gal FDG fluorescence, 48 h | Potency, µM (series often up to 38.3 µM), inactives show at the highest dose activation, hits mostly activators;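 further: potency means the concentration at half of the fitted maximal effect; 100% = response of the positive control SU9516; nearly all actives have a fitted effect of over 60% in size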
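Alpha7betagal+/- myoblasts (passage 13) were plated 16-24 hr, then exposed to compounds (1:260 dilution of DMSO stock) for 48 hours at 37C. After MPER lysis, β-galactosidase reporter activity was read as FDG fluorescence (ex 480/em 540) after 30 minutes.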
Nrf2 ARE act: qHTS of Nrf2 Activators. AREc32 ARE-luciferase reporter (MCF7-derived line), luminescence, 24 h. Potency, µM (series often up to 46.1 µM), inactives show top-dose activation, actives largely listed as activators. 410,000 tested, 0.31% active; further: potency means the concentration at half of the fitted maximal effect; % of control where 0% means no effect; nearly all actives have a fitted effect of over 65% in size
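AREc32 cells carrying an ARE-driven firefly luciferase reporter were seeded at 1000 cells/well in OPTI-MEM with 5% FBS, then exposed to compound for 24 hr at 37 deg C. Luminescence was read with Steady-Glo after 30 min at RT.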
ALOX12 inh: Primary qHTS assay for inhibitors of human arachidonate 12S-lipoxygenase (ALOX12): Round 2; Polyunsaturated fatty acid lipoxygenase ALOX12 (Homo sapiens), P18054; purified 12hLO, xylenol orange hydroperoxide absorbance; Potency, µM (series often up to 108 µM), inactives show top-dose activity change, negative = inhibition, usual class: inhibitors; 580,000 tested, 1.1% active; further: potency means the concentration at half of the fitted maximal effect; on the % scale 0 is the no-effect control and ±100 the full control effect
Target sequence (P18054 whole entry, looked up): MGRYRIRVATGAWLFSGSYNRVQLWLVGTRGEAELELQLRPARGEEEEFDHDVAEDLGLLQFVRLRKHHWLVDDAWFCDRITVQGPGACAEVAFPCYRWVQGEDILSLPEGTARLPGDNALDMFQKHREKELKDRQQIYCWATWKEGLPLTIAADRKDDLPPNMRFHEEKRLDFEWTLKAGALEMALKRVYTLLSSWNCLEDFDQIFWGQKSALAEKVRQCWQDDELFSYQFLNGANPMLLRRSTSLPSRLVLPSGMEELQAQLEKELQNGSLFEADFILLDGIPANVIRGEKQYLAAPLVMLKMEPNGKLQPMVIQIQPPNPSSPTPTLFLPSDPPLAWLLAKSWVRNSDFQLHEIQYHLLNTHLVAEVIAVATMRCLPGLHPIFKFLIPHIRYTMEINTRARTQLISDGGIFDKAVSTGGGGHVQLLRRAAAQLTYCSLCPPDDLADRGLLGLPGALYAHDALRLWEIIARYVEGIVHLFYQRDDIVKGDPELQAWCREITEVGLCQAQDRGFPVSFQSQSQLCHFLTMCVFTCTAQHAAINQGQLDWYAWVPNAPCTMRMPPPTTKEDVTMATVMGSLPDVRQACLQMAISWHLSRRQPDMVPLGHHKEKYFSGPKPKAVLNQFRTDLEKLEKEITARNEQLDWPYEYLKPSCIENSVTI
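Purified human 12hLO (150 nM final) in 25 mM Hepes, 0.01% Triton X-100, pH 7.0 was preincubated 15 min at room temperature with compound. Then 40 uM arachidonic acid was added, 30 min. Hydroperoxide was read by Fe-XO absorbance ratio 573/405 nm.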
Numbers without * were called inactive; u = inconclusive; x = no result shown; ! = not confirmed by another sample; [ ] = another dose, or the depositor's remark. Unless noted, the call rests on the fitted dose curve; in most records, active means well fitted curve in the direction sought with a large enough effect; inconclusive means small, poorly fitted or top-dose-only effect, or another doubt; inactive means no such curve, though single readings can be large; an effect the other way counts as inactive or inconclusive.

SMILES | IL2 activator | uPA surface inh | Integrin act MD | Nrf2 ARE act | ALOX12 inh
CCOC(=O)c1ccc(NC(=O)c2c(NCc3sccc3C)sc3c2CCCCC3)cc1 | x | x | x | 17% | 11µM*
CCc1cc(C(=O)NNC(=S)NC(=O)c2ccccc2)cs1 | x | x | x | x | 40µM*
O=C(O)CCCN1C(=O)/C(=C\c2ccc(-c3nc4ccccc4s3)o2)SC1=S | 5 | -4% | -5% | 16% | 40µM*
COc1cc2c(cc1OC)-c1cc(NC3CCCCCCC3)nc(=O)n1CC2 | -1 | -8% | -1% | 4% | 66%
N#CC1=C(S)N(c2ccccc2)C(c2ccc(-c3cc(Cl)ccc3Cl)o2)NC1=O (configuration not stated) | -1 | -16% | 4% | 0% | u
O=C(CNS(=O)(=O)Cc1ccccc1)NCc1ccccc1 | -4 | 1% | 28% | 0% | 17%
Cc1oc2c(c1C(=O)N1CCC(C)CC1)C(=O)c1ccccc1C2=O | -4 | 10µM* | -50% | -4% | -6%
Cc1cccc(C)c1NC(=O)C(c1ccccc1)n1c(=O)c(-c2ccco2)nc2ccccc21 (configuration not stated) | 0 | x | x | x | u
CN1C(=O)c2cccn2CC1CNC(=O)c1n[nH]c2ccccc12 (configuration not stated) | x | x | x | x | 65%
CN(CCC#N)C(=O)COC(=O)c1ccccc1C(=O)c1ccc(Cl)c([N+](=O)[O-])c1 | -1 | -8% | -69% | 16µM* | -23%
CC(=O)N1C[C@@H]2CCCN3CCC[C@@H]([C@H]23)[C@H]1CCCC(=O)NC(C)C | x | x | x | x | 21%
CC(=O)NC1(C)CCCN(Cc2cccc(-c3ccc4c(ccn4C)c3)c2)C1 (configuration not stated) | x | x | x | x | 35µM*
CC1=NN(c2ccccc2)C(=O)C1C(=S)SC1CC(=O)NC1=O (configuration not stated) | -2 | x | 3% | u | u
CC1CCN(C(=O)[C@@H](C)C2CC[C@@]3(C)CC[C@H](NC(=O)c4ccccn4)[C@@H](C)[C@@H]3[C@H]2O)CC1 (some centres not stated) | x | x | x | x | 23%
CC1(C)OC(=O)C(=Cc2ccc(-c3ccc(Cl)c(C(=O)O)c3)o2)C(=O)O1 | -2 | 4% | -2% | 0% | -23%
CCNC(=O)NC(=O)C(C)Sc1cc(C)c2ccccc2n1 (configuration not stated) | x | x | x | x | -7%
COc1ccc(C(=O)Nc2ccccc2C(=O)NCc2cccnc2)cc1 | -1 | 7.1µM* | -1% | 0% | -5%
CC1(C)CC(CCN2CCCCC2)(c2cccc(C(F)(F)F)c2)CCO1 (configuration not stated) | x | x | x | x | 1.8µM*
COc1ccc([N+](=O)[O-])cc1NC(=O)c1ccco1 | 0 | 8% | u | 3.2µM* | -4%
COc1ccc(C(=O)NC(=S)Nc2ccc(S(=O)(=O)Nc3cc(OC)nc(OC)n3)cc2)cc1 | 1 | 1% | 0% | 2% | 7.1µM*
CC1CCc2sc(C(=O)N/N=C/c3ccc(O)cc3)cc2C1 (configuration not stated) | -3 | -7% | -18% | 6% | 28µM*
COc1ccc(CCC(=O)N2CC3CC(C2)[C@H]2CCCC(=O)N2C3)cc1 (some centres not stated) | x | x | x | x | 10%
CCOCCN1C(=O)COC[C@@H]1[C@H](O)c1ccc(NC(=O)c2ccnc(Cl)c2)cc1 | x | x | x | x | 12%[176 µM]
Oc1ccccc1-c1cc(-c2ccco2)[nH]n1 | -3 | x | -10% | u | 20µM*
CC(=O)Nc1ccc(-c2csc(Nc3ccc(O)c(C(=O)O)c3)n2)cc1 | x | x | x | x | 40µM*
SMILES | IL2 activator | uPA surface inh | Integrin act MD | Nrf2 ARE act | ALOX12 inh
Cc1ccc2c(c1)N(C(=O)CSc1nncn1C)C(C)(C)c1ssc(=S)c1-2 | -1 | -8% | -17%[1.53 µM] | 2% | 35µM*
O=C(c1c[nH]c2ccccc12)N1CCN(C(=O)C2CC2)CC1 | x | x | x | x | -6%
Cc1ccc(Cn2cc(-c3ccncc3)cc2C(=O)NC2CC2)cc1 | x | x | x | x | 28µM*
COCCNC(=O)[C@H]1C[C@H](Oc2cccnc2)CN1C(=O)Nc1ccccc1 | x | x | x | x | 42%
O=C(NCCc1ccccc1)N1CCc2nn(Cc3ccccc3)c(=O)n2CC1 | x | x | x | x | 4%
CC1CCN(C(=O)C(=O)N2CCN(c3nc(-c4ccco4)c4c(c3C#N)CCC4)CC2)CC1 | x | x | x | x | 35%
CN1C(=O)N(C)N(Cc2ccccc2)C(=O)N1Cc1ccccc1 | x | x | x | x | 10%
CCCC(C(=O)Nc1c(C)cccc1C)N1C(=O)C(=O)c2ccccc21 (configuration not stated) | x | x | x | x | 6.3µM*
O=[N+]([O-])c1cc(-c2ccc(C(=S)N3CCOCC3)o2)ccc1Cl | -3 | -11% | -20% | 3%[9.22 µM] | 13µM*
C=CCNc1oc(/C=C/c2cccs2)nc1C#N | x | x | x | x | 18µM*
Cc1cccc(NC(=S)NCCC(c2ccccc2)c2ccccc2)c1 | 0 | 0% | u | -1% | 35µM*
FC(F)Sc1ccc(NC(=S)NCC2CCCCC2)cc1 | -5 | x | -68% | 3% | 16µM*
O=C(O)c1cc(-c2ccco2)nc2ccccc12 | 0 | -6% | 7% | 6% | 7.1µM*
CSc1cccc(NC(=O)N[C@H]2C[C@@H](C(=O)N[C@H](Cc3c[nH]c4ccccc34)C(N)=O)N(C(=O)c3cccn3C)C2)c1 | x | x | x | x | 12%
CCOc1ccc(CN2CCC3(Cc4ccccc4CNC3=O)C2)cc1 (configuration not stated) | x | x | x | x | -1%[6.33 µM]
O=C(C[C@@H]1O[C@H](CNC(=O)C2CC2)[C@@H](O)[C@H]1O)Nc1ccccc1 | x | x | x | x | 25%[176 µM]
COc1ccc(NC(=O)Cc2ccc(C)cc2)cc1S(=O)(=O)N1CCCCC1 | 0 | 12% | -27% | 0% | 182%
O=c1c(-c2ccco2)[n+]([O-])c2ccccc2n1OCc1ccccc1F | 1 | x | 0% | u | -18%
Cc1nc(SCC(=O)Nc2nccs2)c(C#N)c(C)c1C | -1 | 1µM* | 7% | -2% | 251%
Cn1c(NCc2ccc(Cl)cc2)nc2c1c(=O)n(Cc1ccc(Cl)cc1)c(=O)n2C | x | x | x | x | -11%
O=c1[nH]c(CN2CCN(c3ccccc3O)CC2)nc2scc(-c3ccccc3Cl)c12 | -2 | 3% | -36% | 2% | 2%
CCC1CCC2(CC1)NC(=O)N(Cc1coc(-c3cccs3)n1)C2=O (configuration not stated) | x | x | x | x | -33%
COc1ccc(C(=O)OCC(=O)c2sc3ccccc3c2C)cc1OC | x | x | x | x | -8%
Cc1csc(/C(C#N)=C\C2=Cc3cc(Cl)ccc3OC2)n1 | x | x | x | x | 50µM*
Cc1ccc(S(=O)(=O)Nc2ccc(S(=O)(=O)Nc3ccccc3)cc2[N+](=O)[O-])cc1 | x | x | x | x | 25µM*
Fc1ccc(NC(=S)Nc2cc(-c3ccccc3)[nH]n2)cc1Cl | -1 | 0% | -26% | 18% | 28µM*

Compound activity: PubChem BioAssay, National Center for Advancing Translational Sciences (NCATS)
